Results from PubChem BioAssay (Tox21).
Results filed as inconclusive are left out. Activity calls are given as the source filed them. Unless noted, the call rests on the fitted dose curve.

Columns and labels:
[1] = Nuclear factor erythroid 2-related factor 2/antioxidant responsive element (Nrf2/ARE) small molecule agonists: qHTS cell viability counter screen in human keratinocytes (AID 1919968; active means well fitted curve in the direction sought with a large enough effect in the repeat runs; an effect the other way counts as inactive or inconclusive; further: nearly all actives have a fitted effect of over 55% in size)
Summary of the method: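 Fluorescence read-out from CellTiter-Fluor after 1 h at 37 C. Wells held HaCaT-derived ARE-luciferase reporter cells (1,500/well) treated 23 h with DMSO-dissolved compounds. Run in the same wells as the luciferase agonist read.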

[2] = molecular target: Gonadotropin-releasing hormone receptor (Homo sapiens) (UniProt P30968); experiment: Human gonadotropin-releasing hormone receptor (GnRHR) small molecule agonists, calcium flux assay in GnRHR-HEK293 cells (AID 1920063); further: nearly all actives have a fitted effect of over 35% in size
Chain of Gonadotropin-releasing hormone receptor (Homo sapiens) (P30968 whole entry, looked up): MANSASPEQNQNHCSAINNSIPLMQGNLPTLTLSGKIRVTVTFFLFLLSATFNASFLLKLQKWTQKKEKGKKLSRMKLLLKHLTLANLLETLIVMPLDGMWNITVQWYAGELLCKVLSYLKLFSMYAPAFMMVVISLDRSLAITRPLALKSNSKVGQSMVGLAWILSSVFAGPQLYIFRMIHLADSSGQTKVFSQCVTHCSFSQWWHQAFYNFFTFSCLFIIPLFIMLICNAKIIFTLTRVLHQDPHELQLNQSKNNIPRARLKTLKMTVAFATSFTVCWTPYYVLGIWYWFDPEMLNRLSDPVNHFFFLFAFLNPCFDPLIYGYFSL
Summary of the method: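 Calcium-dye fluorescence, Ex/Em=480/540, recorded every 1 sec over 3 min after compound addition to GnRHR-HEK293 cells. Cells had been seeded 18 hours earlier and dye-loaded for 1 hour at 37 C. Fifteen concentrations, triplicates.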

[3] = molecular target: KiSS-1 receptor (Homo sapiens) (UniProt Q969F8); experiment: Human kisspeptin (KISS1R) small molecule agonists, calcium flux assay in KISS1R-HEK293 cells (AID 1920064; active means well fitted curve in the direction sought with a large enough effect in the repeat runs; an effect the other way counts as inactive or inconclusive)
Chain of KiSS-1 receptor (Homo sapiens) (Q969F8 whole entry, looked up): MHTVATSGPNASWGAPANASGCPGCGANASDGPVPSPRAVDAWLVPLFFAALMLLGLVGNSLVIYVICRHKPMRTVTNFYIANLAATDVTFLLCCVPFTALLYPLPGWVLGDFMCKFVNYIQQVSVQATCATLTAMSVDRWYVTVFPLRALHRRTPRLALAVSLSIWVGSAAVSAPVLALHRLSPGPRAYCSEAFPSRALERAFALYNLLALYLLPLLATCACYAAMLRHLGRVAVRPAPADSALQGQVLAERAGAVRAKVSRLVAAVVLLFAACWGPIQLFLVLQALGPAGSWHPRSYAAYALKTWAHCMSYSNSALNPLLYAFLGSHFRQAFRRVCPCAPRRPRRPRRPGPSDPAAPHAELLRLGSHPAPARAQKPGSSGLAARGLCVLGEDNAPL
Summary of the method: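 Calcium flux read-out: kinetic fluorescence at Ex/Em=480/540, 1 s intervals over 3 min, after pin-tool compound addition to dye-loaded KISS1R-HEK293 cells. Fifteen concentrations, triplicates.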

[4] = G protein-coupled receptor (GPCR) small molecule agonists, calcium flux assay: HEK293 wild type cell line counter screen (AID 1920065)
Summary of the method: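 Agonist mode; 18 h seeding at 37 C, 1 h dye load at 37 C; compounds pinned from DMSO, ATP as positive control; kinetic fluorescence 480/540 nm, 3 min, 1 s reads; 15 concentrations, triplicate.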

[5] = p53 small molecule agonists, cell-based qHTS assay with human liver microsomes (AID 1963577);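 further: p53 response element beta-lactamase reporter cells with liver microsomes plus NADPH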
Summary of the method: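 Steps: plate p53RE-bla cells, incubate 5 h at 37 C; add compound in DMSO; add microsomes (0.5 mg/mL final) and NADPH (0.5 mg/mL final); incubate 16 h at 37 C; add LiveBLAzer, 2 h RT; read fluorescence.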

[6] = p53 small molecule agonists, cell-based qHTS assay with rat liver microsomes (AID 1963578)
Summary of the method: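 Metabolic activation is supplied by rat liver microsomes with NADPH (each 0.5 mg/mL final). p53RE-bla cells incubate with compound 16 h at 37 C; reporter activity is measured by LiveBLAzer fluorescence.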

[7] = p53 small molecule agonists, cell-based qHTS assay with human liver microsomes: qHTS cell viability counter screen (AID 1963579); further: nearly all actives have a fitted effect of over 45% in size
Summary of the method: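 After the 460/530 nm beta-lactamase read, CellTiter-Glo was added to the same wells and luminescence measured after 30 min at room temperature, giving viability of p53RE-bla cells treated 16 h with compounds plus microsomes and NADPH.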

[8] = p53 small molecule agonists, cell-based qHTS assay with rat liver microsomes: qHTS cell viability counter screen (AID 1963580); further: nearly all actives have a fitted effect of over 45% in size
Summary of the method: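 Counter screen for cytotoxicity under metabolic activation: rat liver microsomes and NADPH, 0.5 mg/mL final each, added with compounds to p53RE-bla HCT-116 cells; 16 h at 37 C, then ATP luminescence read.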

[9] = p53 small molecule agonists, cell-based qHTS assay: qHTS cell viability counter screen (AID 1963581); further: nearly all actives have a fitted effect of over 45% in size
Summary of the method: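 Cytotoxicity read-out: ATP-based luminescence (CellTiter-Glo, 30 min RT) measured in the same wells as the p53 reporter assay, HCT-116 p53RE-bla cells, 16 h compound exposure at 37 C.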

[10] = p53 small molecule agonists, cell-based qHTS assay (AID 1963582; active means well fitted activation curve with a large enough effect in the signal ratio in the repeat runs, not every such curve was filed as active; the % refers to the signal ratio)
Summary of the method: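 Fluorescence intensity read-out of a beta-lactamase reporter under a p53 response element. Cells were exposed to DMSO-dissolved compounds for 16 h at 37 C, then developed with FRET substrate for 2 h at RT.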

[11] = molecular target: 5-hydroxytryptamine receptor 2A (Homo sapiens) (UniProt P28223); experiment: 5-hydroxytryptamine receptor 2A (HTR2A) small molecule antagonists, cell-based qHTS assay (AID 1963586); further: nearly all actives have a fitted effect of over 45% in size
Chain of 5-hydroxytryptamine receptor 2A (Homo sapiens) (P28223 whole entry, looked up): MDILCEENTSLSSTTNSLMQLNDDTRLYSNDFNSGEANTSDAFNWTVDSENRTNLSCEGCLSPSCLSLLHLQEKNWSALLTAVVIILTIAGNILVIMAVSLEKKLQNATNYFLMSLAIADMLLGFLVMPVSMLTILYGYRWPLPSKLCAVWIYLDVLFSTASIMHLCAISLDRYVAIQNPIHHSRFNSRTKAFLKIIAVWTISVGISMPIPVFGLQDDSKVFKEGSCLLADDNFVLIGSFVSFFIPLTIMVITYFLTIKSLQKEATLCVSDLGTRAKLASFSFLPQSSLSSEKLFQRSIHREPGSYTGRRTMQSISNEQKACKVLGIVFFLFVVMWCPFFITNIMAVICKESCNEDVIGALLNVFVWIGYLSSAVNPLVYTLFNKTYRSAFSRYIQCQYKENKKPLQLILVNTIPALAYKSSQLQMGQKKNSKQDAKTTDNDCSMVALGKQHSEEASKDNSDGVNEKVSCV
Summary of the method: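 CHO cells stably expressing human HTR2A were plated for 18 h at 37 C, then loaded with calcium dye for 1 h. Compounds were preincubated 5 min at room temperature before DOI (4 nM solution) was added. Kinetic fluorescence was read for 3 min.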

[12] = molecular target: 5-hydroxytryptamine receptor 2A (Homo sapiens) (UniProt P28223); experiment: 5-hydroxytryptamine receptor 2A (HTR2A) small molecule agonists, cell-based qHTS assay (AID 1963587); further: nearly all actives have a fitted effect of over 30% in size
Summary of the method: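 HTR2A-CHO cells, plated 18 h at 37 C/5% CO2, dye-loaded 1 h at 37 C; compounds in DMSO added by pin tool (agonist mode). Intracellular calcium flux read as kinetic fluorescence on FDSS over 2 min at 1 s intervals.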

[13] = molecular target: Muscarinic acetylcholine receptor M1 (Homo sapiens) (UniProt P11229); experiment: Cholinergic receptor muscarinic 1 (CHRM1) small molecule antagonists, cell-based qHTS assay (AID 1963588); further: nearly all actives have a fitted effect of over 40% in size
Chain of Muscarinic acetylcholine receptor M1 (Homo sapiens) (P11229 whole entry, looked up): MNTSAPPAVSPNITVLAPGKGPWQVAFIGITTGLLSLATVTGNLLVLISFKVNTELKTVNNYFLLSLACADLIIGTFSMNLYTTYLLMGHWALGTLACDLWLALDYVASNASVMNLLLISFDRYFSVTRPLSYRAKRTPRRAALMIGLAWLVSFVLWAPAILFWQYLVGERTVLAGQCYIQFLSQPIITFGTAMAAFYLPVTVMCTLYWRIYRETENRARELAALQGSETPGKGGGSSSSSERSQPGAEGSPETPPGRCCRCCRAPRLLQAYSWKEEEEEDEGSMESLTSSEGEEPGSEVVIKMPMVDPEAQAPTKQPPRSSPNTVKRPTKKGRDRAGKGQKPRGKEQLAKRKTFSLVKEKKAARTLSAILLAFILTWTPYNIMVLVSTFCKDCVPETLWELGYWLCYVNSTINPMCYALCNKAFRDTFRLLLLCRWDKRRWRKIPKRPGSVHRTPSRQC
Summary of the method: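 Compounds were tested at 15 concentrations in three independent runs. Dye-loaded CHRM1-CHO cells were exposed 5 min at room temperature before stimulation by acetylcholine added at 50nM. Intracellular calcium was read kinetically on FDSS for 3 min.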

[14] = molecular target: Muscarinic acetylcholine receptor M1 (Homo sapiens) (UniProt P11229); experiment: Cholinergic receptor muscarinic 1 (CHRM1) small molecule agonists, cell-based qHTS assay (AID 1963589); further: nearly all actives have a fitted effect of over 35% in size
Summary of the method: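 Calcium flux read-out: kinetic fluorescence at 1 sec intervals after pin-tool compound addition to dye-loaded CHRM1-CHO cells (human M1). Agonist mode; 15 concentrations tested in triplicate independent runs.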

[15] = cAMP Responsive Elements (CRE) small molecule agonists, cell-based qHTS assay (AID 1963590)
Summary of the method: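 Beta-lactamase reporter readout: LiveBLAzer B/G FRET substrate, 2 h at room temperature, added after 3 h compound treatment of CRE-bla HEK 293T cells at 37 C/5% CO2.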

[16] = cAMP Responsive Elements (CRE) small molecule antagonists, cell-based qHTS assay (AID 1963591; active means well fitted inhibition curve with a large enough effect in the signal ratio in the repeat runs, not every such curve was filed as active; the % refers to the signal ratio)
Summary of the method: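 HEK293T CRE-bla; 18 h preincubation; compound pin-transfer; NKH477 0.25 uM final, 3 h, 37 C; LiveBLAzer FRET substrate 2 h RT.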

[17] = molecular target: Beta-2 adrenergic receptor (Homo sapiens) (UniProt P07550); experiment: Adrenergic beta2 receptor (ADRB2) small molecule antagonists, cell-based qHTS assay (AID 1963592); further: series mostly up to about 92 µM; nearly all actives have a fitted effect of over 50% in size
Chain of Beta-2 adrenergic receptor (Homo sapiens) (P07550 whole entry, looked up): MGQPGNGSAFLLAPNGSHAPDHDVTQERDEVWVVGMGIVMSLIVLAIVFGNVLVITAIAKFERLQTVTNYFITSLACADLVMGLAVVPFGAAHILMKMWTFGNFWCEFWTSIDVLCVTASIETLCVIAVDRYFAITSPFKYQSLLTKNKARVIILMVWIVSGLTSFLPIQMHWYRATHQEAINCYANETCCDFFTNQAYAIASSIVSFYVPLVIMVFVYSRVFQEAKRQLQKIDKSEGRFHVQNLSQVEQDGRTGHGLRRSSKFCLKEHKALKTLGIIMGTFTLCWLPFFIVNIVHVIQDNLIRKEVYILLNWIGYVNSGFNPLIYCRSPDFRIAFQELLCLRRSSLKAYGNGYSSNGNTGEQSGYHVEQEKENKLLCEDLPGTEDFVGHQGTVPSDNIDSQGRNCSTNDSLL
Summary of the method: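 Assay format: CHO-ADRB2 cells, 18-20hr seeding at 37C/5% CO2, then compound plus 1nM isoproterenol agonist mix for 0.5hr RT. Homogeneous time-resolved fluorescence cAMP detection after 1hr, expressed as 665/615 nm ratio.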

[18] = molecular target: D(2) dopamine receptor (Homo sapiens) (UniProt P14416); experiment: Dopamine D2 receptor (DRD2) small molecule agonists, cell-based qHTS assay (AID 1963594); further: nearly all actives have a fitted effect of over 35% in size
Chain of D(2) dopamine receptor (Homo sapiens) (P14416 whole entry, looked up): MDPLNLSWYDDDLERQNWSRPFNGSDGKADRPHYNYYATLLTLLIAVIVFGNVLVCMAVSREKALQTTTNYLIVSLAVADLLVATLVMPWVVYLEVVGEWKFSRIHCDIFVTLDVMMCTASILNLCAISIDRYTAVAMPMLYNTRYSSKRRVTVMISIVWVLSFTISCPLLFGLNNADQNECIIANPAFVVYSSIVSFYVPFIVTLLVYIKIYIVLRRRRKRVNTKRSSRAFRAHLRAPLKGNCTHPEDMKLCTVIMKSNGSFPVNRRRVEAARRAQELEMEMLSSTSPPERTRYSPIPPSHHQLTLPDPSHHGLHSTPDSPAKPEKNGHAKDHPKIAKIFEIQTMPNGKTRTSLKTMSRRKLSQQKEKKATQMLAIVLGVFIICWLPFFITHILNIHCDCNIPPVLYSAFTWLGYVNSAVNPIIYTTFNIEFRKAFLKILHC
Summary of the method: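 HEK293 cells stably expressing DRD2 were cultured 24 h at 37 C, then given Ro20-1724 (0.1 mM final) and compounds for 10 min at room temperature. NKH477 (200nM) was then added for 30 min. cAMP was read by HTRF.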

[19] = molecular target: D(2) dopamine receptor (Homo sapiens) (UniProt P14416); experiment: Dopamine D2 receptor (DRD2) small molecule antagonists, cell-based qHTS assay (AID 1963595; active means well fitted inhibition curve with a large enough effect in the signal ratio in the repeat runs, with a control signal flat; the % refers to the signal ratio; further: potency means the concentration at half of the fitted maximal effect)
Summary of the method: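 HTRF cAMP read-out at 665 and 620 nm emission (340 nm excitation). Antagonist mode: compounds were tested against 12 nM quinpirole in DRD2-HEK293 cells, with 200 nM NKH477 raising cAMP and 0.1 mM Ro20-1724 blocking its breakdown.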

[20] = molecular target: Beta-2 adrenergic receptor (Homo sapiens) (UniProt P07550); experiment: Adrenergic beta2 receptor (ADRB2) small molecule agonists, cell-based qHTS assay (AID 1963593);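 further: CHO cells stably overexpressing human ADRB2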
Summary of the method: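 CHO cells stably over-expressing ADRB2 were plated overnight at 37C, then dosed with compounds plus a stimulation mix containing 100uM IBMX and 25uM Ro-20-1724 for 0.5hr at room temperature. cAMP was measured by HTRF competition, 1hr.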

Measured: Potency

CCOc1cccc(N)c1
not listed: [20]
inactive: all other assays above

O=C(NCC1CN(c2ccc(N3CCOCC3=O)cc2)C(=O)O1)c1ccc(Cl)s1 (centres undefined)
not listed: [2] | [3] | [8] | [10] | [15]
inactive: all other assays above

Cc1cc(N)c2cc(NC(=O)Nc3ccc4nc(C)cc(N)c4c3)ccc2n1
not listed: [13] | [17] | [19] | [20]
inactive: all other assays above

Cc1cccc2sc(N)nc12
not listed: [9] | [18]
inactive: all other assays above

CN(C)CCCN1c2ccccc2Sc2ccccc21
active: [19] 29.8 µM
not listed: [9] | [10] | [11] | [12] | [13] | [14] | [17] | [20]
inactive: all other assays above

CNCCc1ccccn1
not listed: [11] | [12] | [13] | [14] | [17]
inactive: all other assays above

CC(=O)N[C@@H](CCC(N)=O)C(=O)O
not listed: [9] | [11] | [18] | [20]
inactive: all other assays above

CC(C(=O)O)c1ccc(/C=C2\CCCCC2=O)cc1 (centres undefined)
not listed: [8] | [15] | [16] | [18] | [20]
inactive: all other assays above

CC(C)C[P+](C)(CC(C)C)CC(C)C
not listed: [9] | [11] | [15] | [19] | [20]
inactive: all other assays above

CCC(=O)O[C@]1(C(=O)CCl)[C@@H](C)C[C@H]2[C@@H]3CCC4=CC(=O)C=C[C@]4(C)[C@@]3(F)[C@@H](O)C[C@@]21C
not listed: [9] | [11] | [12] | [13] | [14] | [15] | [16]
inactive: all other assays above

Oc1ccc2c(c1)OCO2
not listed: [9] | [20]
inactive: all other assays above

CCCC(C(=O)OCCN(CC)CC)(c1ccccc1)c1ccccc1
active: [19] 26.6 µM
not listed: [11] | [14] | [15] | [16] | [17] | [18] | [20]
inactive: all other assays above

Nc1ccc(C(=O)OCCCOC(=O)c2ccc(N)cc2)cc1
not listed: [8] | [15] | [16] | [20]
inactive: all other assays above

Nc1ccc(S(=O)(=O)O)cc1
not listed: [9] | [20]
inactive: all other assays above
